Test results: the supplement of paper PMC6992640
Counter-ions that a name gives are not always drawn. ± gives the standard deviation of the averaged measurements.

Key:
Assay in all cases: cell viability (% of vehicle); higher = less cytotoxic
Details in all cases: 10 µM; 72 h
HCI01 = tested on: HCI01 (cells of a triple-negative basal-like breast cancer xenograft)
HCI03 = tested on: HCI03 (cells of an ER-positive luminal breast cancer xenograft)
HCI09 = tested on: HCI09 (cells of a triple-negative luminal androgen receptor type breast cancer xenograft)
HCI11 = tested on: HCI11 (cells of an ER-positive luminal breast cancer xenograft)
HCI13 = tested on: HCI13 (cells of an ER-positive luminal breast cancer xenograft)
HCI16 = tested on: HCI16 (cells of a triple-negative basal-like breast cancer xenograft)
UCD52 = tested on: UCD52 (cells of a triple-negative basal-like breast cancer xenograft)
WHIM2 = tested on: WHIM2 (cells of a triple-negative basal-like breast cancer xenograft)
WHIM30 = tested on: WHIM30 (cells of a triple-negative basal-like breast cancer xenograft)
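Further: PDX cells carrying CMV promoter-driven luciferase, viability read as total photon flux per second by IVIS imaging following D-luciferin, vehicle control 0.1% DMSO.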

SMILES | cell viability (HCI01) | cell viability (HCI03) | cell viability (HCI09) | cell viability (HCI11) | cell viability (HCI13) | cell viability (HCI16) | cell viability (UCD52) | cell viability (WHIM2) | cell viability (WHIM30)
C[N+](C)(C)CCOC(N)=O.[Cl-] [Carbamoylcholine chloride] | 108 ± 11 | 120 | 89.4 ± 1.1 | 71.4 | 112 ± 4.6 | 124 | 95.6 ± 2.4 | 127 ± 7 | 98.9 ± 1.4
CN(CCOc1ccc(CC2SC(=O)NC2=O)cc1)c1ccccn1 (stereo unspecified) [Rosiglitazone] | 176 ± 35 | 162 | 129 ± 33 | 153 | 189 ± 26 | 142 | 124 ± 10 | 174 ± 17 | 199 ± 3.1
CC(CCC(=O)O)C1CCC2C3C(O)CC4CC(O)CCC4(C)C3CCC12C (stereo unspecified) [Chenodeoxycholic Acid] | 114 ± 38 | 104 | 66 ± 10 | 103 | 41.5 ± 4.3 | 102 | 97.13 ± 0.54 | 115 ± 23 | 146 ± 3.2
COc1cc2nccc(Oc3ccc(NC(=O)C4(C(=O)Nc5ccc(F)cc5)CC4)cc3)c2cc1OC | 108 ± 6.6 | 114 | 91.5 ± 2 | 88.9 | 97.7 ± 13 | 93.8 | 88.3 ± 15 | 90.1 ± 11 | 116 ± 3.4
COS(=O)(=O)[O-].C[N+]1(C)CCC(=C(c2ccccc2)c2ccccc2)CC1 [Diphemanil Methylsulfate] | 101 ± 3 | 121 | 97.8 ± 12 | 109 | 119 ± 5.8 | 84.7 | 94.5 ± 13 | 96.7 ± 19 | 161.9 ± 0.26
CC1=C(C(=O)O)N2C(=O)C(NC(=O)C(N)c3ccccc3)C2SC1 (stereo unspecified) [Cephalexin] | 135 ± 38 | 122 | 86.6 ± 21 | 101 | 76.3 ± 2.8 | 113 | 114.8 ± 0.94 | 118 ± 12 | 111 ± 5.6
COC(=O)C1=C(C)NC(C)=C(C(=O)OCC(C)C)C1c1ccccc1[N+](=O)[O-] (stereo unspecified) [Nisoldipine] | 98.3 ± 32 | 109 | 27.4 ± 1.6 | 74 | 93.1 ± 39 | 180 | 84.1 ± 5.2 | 88.6 ± 17 | 123 ± 16
COC(=O)C1=C(C#N)NC(C)=C(C(=O)OC(C)C)C1c1cccc([N+](=O)[O-])c1 (stereo unspecified) [Nilvadipine] | 112 ± 8.1 | 125 | 77 ± 4.5 | 85.7 | 138 ± 29 | 101 | 70.2 ± 1.1 | 116 ± 12 | 83.4 ± 10
NC(CC(=O)N1CCn2c(nnc2C(F)(F)F)C1)Cc1cc(F)c(F)cc1F.O.O=P(=O)OO.[HH] (stereo unspecified) [Sitagliptin phosphate monohydrate] | 134 ± 15 | 154 | 94.1 ± 15 | 131 | 135 ± 37 | 135 | 120 ± 3.7 | 115.8 ± 0.55 | 144 ± 14
Cc1nnc(SCC2=C(C(=O)[O-])N3C(=O)[C@@H](NC(=O)Cn4cnnn4)[C@H]3SC2)s1.[Na+] [Cefazolin (sodium salt)] | 115 ± 6.6 | 131 | 97.4 ± 9.4 | 85.9 | 125 ± 18 | 126 | 119 ± 12 | 104 ± 6 | 129 ± 8.7
CC1CCN(C(=O)CC#N)CC1N(C)c1ncnc2[nH]ccc12 (stereo unspecified) | 169 ± 6.3 | 143 | 81.1 ± 1.5 | 110 | 126 ± 11 | 151 | 136 ± 23 | 95.8 ± 7.4 | 160.4 ± 0.81
O=CC(O)C(O)C(O)CO (stereo unspecified) [Xylose] | 70.5 ± 35 | 96.1 | 91.8 ± 13 | 90.9 | 104 ± 18 | 108 | 83 ± 1.1 | 94.5 ± 4.8 | 129 ± 0.16
CCn1cc(C(=O)O)c(=O)c2cc(F)c(N3CCNCC3)cc21 [Norfloxacin] | 104 ± 11 | 143 | 116 ± 27 | 101 | 163 ± 52 | 166 | 130 ± 8.1 | 80.5 ± 17 | 160 ± 12
CC(C)(OCc1nn(Cc2ccccc2)c2ccccc12)C(=O)O [Bindarit] | 86.5 ± 68 | 133 | 95.7 ± 2.3 | 86.6 | 136 ± 0.14 | 117 | 83.1 ± 3.1 | 110 ± 19 | 149 ± 27
CNC(=C[N+](=O)[O-])NCCSCc1ccc(CN(C)C)o1.Cl [Ranitidine] | 110 ± 5 | 125 | 112 ± 1.9 | 103 | 122 ± 6.4 | 122 | 89.9 ± 9.7 | 85.6 ± 2.9 | 113 ± 11
Nc1nc(=O)c2c(CCc3ccc(C(=O)NC(CCC(=O)O)C(=O)O)cc3)c[nH]c2[nH]1.O.[Na+] (stereo unspecified) [Pemetrexed disodium hemipenta hydrate] | 97.24 ± 0.52 | 95.8 | 93.8 ± 24 | 91.3 | 90 ± 7.8 | 69.3 | 95.4 ± 1.8 | 90.47 ± 0.25 | 119 ± 36
CCN(Cc1ccncc1)C(=O)C(CO)c1ccccc1 (stereo unspecified) [Tropicamide] | 112 ± 15 | 136 | 106 ± 11 | 101 | 136 ± 23 | 110 | 74.6 ± 14 | 91.4 ± 14 | 98.61 ± 0.95
CCOC(=O)c1ncn2c1CN(C)C(=O)c1cc(F)ccc1-2 [Flumazenil] | 114 ± 6.3 | 106 | 89.6 ± 18 | 96.8 | 93.9 ± 2.9 | 92.5 | 118 ± 17 | 103 ± 7.5 | 142 ± 15
CN1CCCN=C1C=Cc1cccs1.O=C(O)c1cc2ccccc2c(Cc2c(O)c(C(=O)O)cc3ccccc23)c1O [Pyrantel Pamoate] | 82.3 ± 44 | 117 | 114 ± 12 | 101 | 146 ± 13 | 109 | 99.5 ± 12 | 95.8 ± 17 | 130 ± 3
Clc1ccc(COC(Cn2ccnc2)c2ccc(Cl)cc2Cl)c(Cl)c1 (stereo unspecified) [Miconazole] | 109 ± 41 | 87.6 | 62.3 ± 36 | 82 | 47.3 ± 10 | 120 | 74.4 ± 3 | 99.6 ± 24 | 128 ± 3.7

SMILES | cell viability (HCI01) | cell viability (HCI03) | cell viability (HCI09) | cell viability (HCI11) | cell viability (HCI13) | cell viability (HCI16) | cell viability (UCD52) | cell viability (WHIM2) | cell viability (WHIM30)
C[N+](C)(C)CC(O)CC(=O)[O-] [L-Carnitine inner salt] | 123 ± 44 | 119 | 99.8 ± 10 | 95.7 | 111.7 ± 1.1 | 114 | 103 ± 3.8 | 96.9 ± 13 | 103 ± 10
Cc1ccc(C(=O)c2cc(O)c(O)c([N+](=O)[O-])c2)cc1 [Tolcapone] | 70.6 ± 40 | 52.5 | 14.6 ± 1.4 | 57.5 | 64.16 ± 0.48 | 84.2 | 71.6 ± 18 | 117 ± 26 | 120 ± 7.5
CCCN(CCC)C(=O)C1=Cc2ccc(-c3ccc(C(=O)N4CCCC4)cc3)cc2NC(=N)C1 [Motolimod (VTX-2337)] | 100 ± 41 | 97.5 | 32.1 ± 0.89 | 63.6 | 76.6 ± 7 | 105 | 66 ± 3.8 | 71 ± 15 | 100 ± 12
Cc1ncc([N+](=O)[O-])n1CC(O)CCl (stereo unspecified) [Ornidazole] | 94.9 ± 14 | 115 | 96 ± 7.9 | 83.2 | 111 ± 18 | 105 | 85.1 ± 4.3 | 88.1 ± 8.4 | 108 ± 10
CC(CCC(=O)O)C1CCC2C3C(O)CC4CC(O)CCC4(C)C3CC(O)C12C (stereo unspecified) [Cholic acid] | 96 ± 8.2 | 142 | 89.6 ± 7.1 | 87.2 | 109 ± 9.5 | 98.7 | 101.2 ± 0.7 | 96.7 ± 11 | 99.9 ± 11
O=C(O)CCc1nc(-c2ccccc2)c(-c2ccccc2)o1 [Oxaprozin] | 121 ± 25 | 102 | 89.1 ± 2.8 | 106 | 108 ± 1.6 | 122 | 99.29 ± 0.38 | 101 ± 11 | 151 ± 17
Cc1ccc(F)c(NC(=O)Nc2ccc(-c3cccc4[nH]nc(N)c34)cc2)c1 [Linifanib (ABT-869)] | 117 ± 45 | 165 | 54.2 ± 0.96 | 68.7 | 72 ± 2.6 | 120 | 92.18 ± 0.33 | 160 ± 47 | 139 ± 45
CCOC(=O)c1ccc(OC(=O)CCCCCN=C(N)N)cc1.CS(=O)(=O)O [Gabexate mesylate] | 170 ± 9.1 | 122 | 98 ± 3.2 | 147 | 96.8 ± 1.2 | 159 | 142 ± 6.2 | 111 ± 10 | 180 ± 27
O=c1nc[nH]c2c1ncn2C1CCC(CO)O1 (stereo unspecified) [Didanosine] | 105.3 ± 0.26 | 139 | 95.4 ± 7 | 118 | 99.18 ± 0.8 | 90.8 | 96.8 ± 9.7 | 98.5 ± 22 | 90.6 ± 1.1
CCN(CC)CCNC(=O)c1cc(Cl)c(N)cc1OC [Metoclopramide] | 112 ± 6.5 | 107 | 90.8 ± 17 | 94.6 | 121 ± 10 | 72.6 | 98.01 ± 0.093 | 88.4 ± 2.2 | 113 ± 27
CO[C@H]1/C=C/O[C@@]2(C)Oc3c(C)c(O)c4c(c3C2=O)C(=O)/C(=C/NN2CCN(C)CC2)C(=C4O)NC(=O)/C(C)=C/C=C/[C@H](C)[C@H](O)[C@@H](C)[C@@H](O)[C@@H](C)[C@H](OC(C)=O)[C@@H]1C [Rifampin] | 86.5 ± 29 | 133 | 85.8 ± 2.5 | 94.5 | 108 ± 16 | 145 | 82.91 ± 0.51 | 64 ± 0.77 | 94.88 ± 0.76
CCOC(=O)NC1CCC2C(C1)CC1C(=O)OC(C)C1C2C=Cc1ccc(-c2cccc(F)c2)cn1 (stereo unspecified) [Vorapaxar] | 132 ± 37 | 121 | 90.5 ± 21 | 104 | 84.1 ± 22 | 108 | 76.4 ± 3.5 | 115 ± 27 | 72.6 ± 10
CC(C)C(N)C(=O)OCC(CO)OCn1cnc2c(=O)nc(N)[nH]c21.Cl (stereo unspecified) [Valganciclovir HCl] | 96.1 ± 5.7 | 104 | 90 ± 24 | 90.6 | 55.1 ± 2 | 111 | 120 ± 38 | 111 ± 28 | 138 ± 13
O=C([O-])c1ccccc1O.[Na+] [Sodium salicylate] | 96.1 ± 24 | 121 | 100 ± 7.2 | 91.4 | 107 ± 12 | 124 | 85.6 ± 3.5 | 89.1 ± 15 | 94.4 ± 3.4
Cl.NCCS [Cysteamine HCl] | 112 ± 4.3 | 112 | 93.4 ± 4.4 | 95.8 | 79.5 ± 5.4 | 108 | 92.8 ± 18 | 102.7 ± 1 | 102 ± 7
CN(C)CCCOc1nn(Cc2ccccc2)c2ccccc12.Cl [Benzydamine HCl] | 171 ± 76 | 85.4 | 79 ± 16 | 104 | 66.2 ± 11 | 163 | 100.3 ± 0.44 | 116 ± 6.4 | 123 ± 18
COc1c2ccoc2cc2oc(=O)ccc12 [5-Methoxypsoralen] | 103 ± 24 | 142 | 93.1 ± 13 | 93.8 | 121 ± 3.1 | 109 | 85.2 ± 13 | 103 ± 3.7 | 93 ± 3.1
O=C(O)Cc1cc(I)c(Oc2ccc(O)c(I)c2)c(I)c1 [Tiratricol] | 112 ± 48 | 99 | 82.8 ± 6.7 | 87.2 | 42.5 ± 4.2 | 97.2 | 75.6 ± 7.3 | 103 ± 20 | 115 ± 6.8
COc1cc2c(cc1O)CCC1C2CCC2(C)C(O)CCC12 (stereo unspecified) [2-Methoxyestradiol (2-MeOE2)] | 141 ± 8 | 110 | 94.8 ± 12 | 117 | 181 ± 10 | 121 | 95.1 ± 7.2 | 114 ± 7 | 150 ± 22
